The values below come from PubChem BioAssay (NCI).

The structures appear in SMILES notation. The panel holds about 79,000 compounds, 15% with a hit somewhere; the sample as a whole holds those more often. Values without a mark were called inactive. Activity calls are given as the source filed them. Rule as the data show it: active = growth inhibition above about 70%; inactive = the rest. Where a SMILES comes first, the peptide text is derived from it.

Assay [1] is described as follows: NCI Yeast Anticancer Drug Screen. Data for the rad50 strain (AID 155).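 Also: 0% = growth of vehicle-only cultures of the same strain.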 To be noted: S. cerevisiae rad50 strain growth inhibition; at 50.0 µM; active compounds read high. The method in brief: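 Growth of the mutant yeast was measured after compound exposure and referenced to vehicle-treated cultures.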
A short description of assay [2]: NCI Yeast Anticancer Drug Screen. Data for the mec2-1 strain (AID 157). Particulars: S. cerevisiae mec2-1 strain, at 50.0 µM, active compounds read high. In outline: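 Cells of the genetically defined mec2-1 yeast strain are incubated with test compound. Inhibition of growth is calculated against vehicle-treated controls.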
Assay [3] is described as follows: NCI Yeast Anticancer Drug Screen. Data for the sgs1 mgt1 strain (AID 161).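 Also: 0% = growth of cultures given vehicle only.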 Particulars: S. cerevisiae sgs1 mgt1 strain, at 50.0 µM, active compounds read high. The method in brief:
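Genetically altered yeast, compound exposure, growth inhibition relative to vehicle.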

Assay [4] is described as follows: NCI Yeast Anticancer Drug Screen. Data for the cln2 rad14 strain (AID 165).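 Also: 0% = growth equal to vehicle treated cultures.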 Particulars: S. cerevisiae cln2 rad14 strain, at 50.0 µM, active compounds read high. In outline:
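The screen exposed genetically defined yeast (cln2 rad14) to test compounds and scored growth inhibition relative to vehicle-treated controls.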

The nature of assay [5]: NCI Yeast Anticancer Drug Screen. Data for the bub3 strain (AID 167). Particulars: S. cerevisiae bub3 mutant strain, at 50.0 µM, active compounds read high. The method in brief: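 Whole-cell yeast assay. The mutant strain was incubated with compounds, and growth inhibition was determined by comparison with vehicle-treated cells.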
A short description of assay [6]: NCI Yeast Anticancer Drug Screen. Data for the mlh1 rad18 strain (AID 175). Particulars: S. cerevisiae mlh1 rad18 strain growth inhibition; at 50.0 µM; active compounds read high. The method in brief: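 Compound-treated yeast growth, normalised to vehicle controls. Strain bears defined DNA repair mutations.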

In the case of `C1OCC(C2OCOC2C2OCOC2C2COCO2)O1` (stereo not given), the growth inhibition was 7.8% in assay [1]; 20.9% in assay [2]; -5.25% in assay [3]; -8.65% in assay [4]; 34.9% in assay [5]; 9.5% in assay [6].
For the molecule `O=C(O)C1CCOCC1`, the growth inhibition is 9.9% in assay [1]; 0.7% in assay [2]; 2.35% in assay [3]; 4% in assay [4]; 15.2% in assay [5]; -0.4% in assay [6].
On to `COc1cc(=O)cc2n(-c3cc(OC)c(O)c(OC)c3)c3ccccc3nc1-2`, for which the growth inhibition was 23.6% in assay [1]; 0.1% in assay [2]; 5.95% in assay [3]; 6% in assay [4]; -8.3% in assay [5]; 23.5% in assay [6].
`CC(=O)OCCCC(C)Nc1ccnc2cc(Cl)ccc12` (stereo not given): the growth inhibition is -8.15% in assay [1]; -8.95% in assay [2]; -2.35% in assay [3]; 19.9% in assay [4]; -7.9% in assay [5]; 11.3% in assay [6].
Regarding `O=C1C=CC(=O)N1Cc1ccco1`, the growth inhibition in assay [1] is -3.7%; in assay [2], -16.8%; in assay [3] it was 5.9%; in assay [4], 8.5%; in assay [5], 10.1%; in assay [6] it was -16.6%.
As to `COc1ccc(/C=N/NC(N)=S)cc1`, the growth inhibition in assay [1] is 24.1%; in assay [2], 14.6%; in assay [3], 28.6%; in assay [4], -13%; in assay [5], 12.8%; in assay [6] it was 46.6%.
In the case of `CCOC(=O)/C(=C\c1ccccc1)NC(=O)c1ccccc1`, the growth inhibition in assay [1] was 5.4%; in assay [2], -2.75%; in assay [3], -2.35%; in assay [4] it was 7.3%; in assay [5], 20%; in assay [6], 4.85%.
On to `O=C(c1cc2ccccc2s1)c1ccccc1Cc1cccc2ccccc12`, for which the growth inhibition in assay [1] was 33.8%; in assay [2] it was 7.25%; in assay [3], 31.2%; in assay [4], 21.2%; in assay [5], 5.45%; in assay [6], -0.75%.
Take `OC(CC1CCCC(CC(O)c2ccccc2)N1CCc1ccccc1)c1ccccc1` (stereo not given): the growth inhibition in assay [1] was 24.8%; in assay [2] it was -1.3%; in assay [3] it was 22.4%; in assay [4], 35.4%; in assay [5] it was 38.2%; in assay [6], 21.2%.
`COc1cc(NCCCCCCCNC(C)C)c2nccc(C)c2c1`: the growth inhibition in assay [1] was 26.7%; in assay [2], 13.7%; in assay [3], -6.25%; in assay [4], 7.35%; in assay [5], -2.7%; in assay [6], -33.1%.
Regarding `C[N+](C)(C)N=C1CCCCC1`, the growth inhibition in assay [1] was 10.9%; in assay [2], -3.6%; in assay [3] it was -11.3%; in assay [4], 7.5%; in assay [5], -2.6%; in assay [6], -16.8%.
For the molecule `O=C(O)C1CC2CC2C1` (stereo not given), the growth inhibition in assay [1] was 2.6%; in assay [2], 12%; in assay [3] it was -2.8%; in assay [4], 9.9%; in assay [5], 16.1%; in assay [6] it was 9.1%.
On to `COC(=O)c1cccc2c1-c1ccccc1C2=O`, for which the growth inhibition in assay [1] is 9.25%; in assay [2] it was 11.9%; in assay [3] it was -18.4%; in assay [4], 5%; in assay [5] it was 14%; in assay [6], 11.6%.
Take `N#CC(C#N)=CC(C#N)C#N`: the growth inhibition in assay [1] was -10%; in assay [2] it was -4.3%; in assay [3], -12.2%; in assay [4], -65.1%; in assay [5], 5.1%; in assay [6], -11.7%.
As for `C=CCNC(=S)Nc1ccccc1OCC`, the growth inhibition is 5.2% in assay [1]; -3.8% in assay [2]; -5.05% in assay [3]; -68.5% in assay [4]; -9.6% in assay [5]; 0.2% in assay [6].
On to `OCCCN=C1CCCCC1`, for which the growth inhibition in assay [1] was -3.4%; in assay [2], -10.3%; in assay [3] it was -35.5%; in assay [4] it was -54.4%; in assay [5], -11%; in assay [6], -13.3%.
Regarding `COC1=C(OC)C(=O)C(Sc2ccc3ccccc3c2)=C(Cl)C1=O`, the growth inhibition in assay [1] was 95.2% (active); in assay [2], 94.2% (active); in assay [3], 93.8% (active); in assay [4], 94.4% (active); in assay [5] it was 91.7% (active); in assay [6], 91.1% (active).
As for `O=[N+]([O-])c1ccc(-c2cc3ccccc3nc2Cl)cc1`, the growth inhibition in assay [1] was 15.4%; in assay [2] it was 12.1%; in assay [3], 8.4%; in assay [4] it was 5.55%; in assay [5], 28.4%; in assay [6], 17%.
`O=C1CCC2CN(C(=O)c3ccccc3)CCC2C1` (stereo not given): the growth inhibition in assay [1] is 8.75%; in assay [2], 7.7%; in assay [3], 21.1%; in assay [4], 3.1%; in assay [5] it was 16.6%; in assay [6] it was 22.2%.
With `O=C(c1ccccc1)C1(Br)CCCCC1`, the growth inhibition in assay [1] is -2.1%; in assay [2], 11.7%; in assay [3], 19.8%; in assay [4], -8.8%; in assay [5] it was 15%; in assay [6], 15.9%.
Turning to `Fc1ccc(NC(=S)Nc2ccc(F)cc2)cc1`, the growth inhibition in assay [1] was -19.4%; in assay [2] it was -5.8%; in assay [3], -10.7%; in assay [4], -6.65%; in assay [5] it was 15.1%; in assay [6] it was 3.4%.
Turning to `CCC(C)C(N)C(=O)NC(C(=O)O)C(C)C` (stereo not drawn) (H-Ile-Val-OH; configuration not given here), the growth inhibition was -32.4% in assay [1]; -13.6% in assay [2]; -0.2% in assay [3]; -41.9% in assay [4]; -0.25% in assay [5]; -0.4% in assay [6].
`O=C(c1ccncc1)n1nc(-c2ccccc2)c(N=Nc2ccccc2[N+](=O)[O-])c1-c1ccccc1`: the growth inhibition in assay [1] is -1.75%; in assay [2], -16.8%; in assay [3] it was -9.3%; in assay [4] it was 1.65%; in assay [5], 30.3%; in assay [6], 1%.
In the case of `O=C(/C=N/O)Nc1ccccc1`, the growth inhibition in assay [1] was 10.8%; in assay [2], 7.25%; in assay [3], -0.15%; in assay [4] it was 7.9%; in assay [5], 7.25%; in assay [6], -9.35%.
Consider `NCCN1CCOCC1`, for which the growth inhibition in assay [1] is 7.95%; in assay [2], -3%; in assay [3], -11.9%; in assay [4], 3.45%; in assay [5] it was -5.25%; in assay [6], 7.8%.
As to `C/C(CC(=O)Nc1ccc(Cl)cc1)=N\NC(N)=S`, the growth inhibition in assay [1] is -7.95%; in assay [2], -4.65%; in assay [3], 9.6%; in assay [4], 20.4%; in assay [5], -3.75%; in assay [6], -0.6%.
For `COc1nsc2ccc(C(C)C(N)=O)cc12` (stereo not given), the growth inhibition in assay [1] was -35.5%; in assay [2], 3.8%; in assay [3], -9.1%; in assay [4] it was -22.4%; in assay [5], -2.25%; in assay [6] it was -4.4%.
In the case of `CCCCNCCS`, the growth inhibition is 14.1% in assay [1]; -14.6% in assay [2]; 2.7% in assay [3]; 6.9% in assay [4]; -8.55% in assay [5]; 8.5% in assay [6].
In the case of `N#CNc1nc(N)cc(=O)[nH]1`, the growth inhibition was -4.65% in assay [1]; -23.6% in assay [2]; -2.45% in assay [3]; 3% in assay [4]; -27.1% in assay [5]; 11.2% in assay [6].
In the case of `COc1ccc(C(O)C(=O)c2nc3ccc([N+](=O)[O-])cc3[nH]c2=O)cc1` (stereo not given), the growth inhibition was -16.5% in assay [1]; -49.5% in assay [2]; -29.5% in assay [3]; -22.1% in assay [4]; -36.5% in assay [5]; -5.2% in assay [6].
With `CCOC(=C[P+](c1ccccc1)(c1ccccc1)c1ccccc1)OCC`, the growth inhibition in assay [1] is -6.5%; in assay [2], 20.8%; in assay [3], 2.35%; in assay [4], -9.5%; in assay [5], -3.6%; in assay [6], -36%.
For `Nc1nc(SCc2ccc(F)cc2)c2[nH]cnc2n1`, the growth inhibition in assay [1] was 16.8%; in assay [2] it was 9.35%; in assay [3] it was 12.6%; in assay [4], -8.8%; in assay [5], 12.8%; in assay [6], -21.9%.
Take `CC(=O)CC(=O)N1CCC(C)CC1`: the growth inhibition in assay [1] is 20.4%; in assay [2], -24.9%; in assay [3] it was -16.4%; in assay [4] it was 27.6%; in assay [5], -14.1%; in assay [6], -10.2%.
Turning to `COc1ccc(C(=O)C(O)c2ccc(OC)cc2)cc1` (stereo not given), the growth inhibition was 8.15% in assay [1]; -8.65% in assay [2]; -1.55% in assay [3]; -16.4% in assay [4]; -4.35% in assay [5]; 26.1% in assay [6].
For the molecule `CC1(C(=O)O)CCCCCCC1O` (stereo not given), the growth inhibition is 10.2% in assay [1]; 9.55% in assay [2]; -2.55% in assay [3]; 8.1% in assay [4]; -6.1% in assay [5]; -7.9% in assay [6].
With `Cc1cccc(C)c1/[N+]([O-])=C/c1cccc([N+](=O)[O-])c1`, the growth inhibition in assay [1] is -1.8%; in assay [2], -31.1%; in assay [3] it was -3.3%; in assay [4] it was -29.4%; in assay [5], 10%; in assay [6] it was -2.25%.
Turning to `O=C(NC(=O)c1ccc(F)c(Cl)c1)NC1CC1`, the growth inhibition in assay [1] was 6.3%; in assay [2], -1.15%; in assay [3], 12%; in assay [4], 14.2%; in assay [5], 9.25%; in assay [6], 5.3%.
With `CCCCCC[n+]1ccc(C(=O)c2ccccc2)cc1`, the growth inhibition was 34.9% in assay [1]; -5.8% in assay [2]; 19.9% in assay [3]; 7.9% in assay [4]; 0.45% in assay [5]; 32.6% in assay [6].
On to `CC(O)CNC(=O)CC(C)CC(C)(C)C` (stereo not given), for which the growth inhibition in assay [1] is 45.7%; in assay [2], 19.9%; in assay [3] it was 24.9%; in assay [4], 13.4%; in assay [5], 25.4%; in assay [6], 34%.
As for `CCN(CC)C(=O)c1cc2c(cc1[N+](=O)[O-])OCO2`, the growth inhibition was -0.6% in assay [1]; -15.4% in assay [2]; 3.65% in assay [3]; -45.8% in assay [4]; 1.25% in assay [5]; -18.4% in assay [6].
